Data taken from PubChem BioAssay (NCATS).
“And” between values parts separate entries of the source, which are not always exact repeats. Identical values can stand only once. Results filed as inconclusive are left out. The source made the active and inactive calls. Unless noted, the call rests on the fitted dose curve.

Tests used:
[1] = S16 Schwann cell PMP22 intronic element firefly luciferase assay (AID 624032; active means well fitted curve in the direction sought with a large enough effect; an effect the other way counts as inactive or inconclusive;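 further: plate controls were DMSO for no effect and PTC124 positive control mean for full effect; nearly all actives have a fitted effect of over 30% in size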)
Procedure, shortened: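 Rat S16 Schwann cells stably carrying a PMP22 intronic element-driven Fluc reporter were seeded overnight, then exposed to compounds for 24 h at 37 °C. Luminescence was normalized to PTC124 (positive control) and DMSO (0% activity).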

[2] = S16 Schwann cell PMP22 intronic element beta-lactamase assay (AID 624044);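 further: 0% = DMSO and -100% = potassium clavulanate positive control; nearly all actives have a fitted effect of over 15% in size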
Procedure, shortened: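 Rat S16 Schwann cells with beta-Lac driven by a PMP22 intronic element, compound-treated 24 h at 37 °C. LiveBLAzer FRET B/G read: 460 nm normalized to potassium clavulanate vs DMSO; 535 nm FRET as viability; concentration-effect curves classified.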

[3] = tested on: 3D7; experiment: qHTS profiling for inhibitors of Plasmodium falciparum proliferation (AID 504749; active means well fitted curve in the direction sought with a large enough effect; an effect the other way counts as inactive or inconclusive;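 further: 0% = DMSO vehicle and full inhibition = artemisinin control; nearly all actives have a fitted effect of over 60% in size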); conditions: P. falciparum in erythrocytes, SYBR Green DNA, 72 h; series mostly up to 28.7 µM
Procedure, shortened: (§1)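 P. falciparum-infected erythrocytes (0.3% parasitemia, 2.5% hematocrit final) were exposed to compounds for 72 h at 37 C in 5% CO2, then lysed with SYBR Green buffer overnight at room temperature; parasite DNA fluorescence was normalized to artemisinin and DMSO controls.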

[4] = tested on: CP297; experiment: as above; conditions: P. falciparum in erythrocytes, SYBR Green DNA, 72 h; series mostly up to 28.7 µM
Procedure, shortened: as §1

[5] = Cell Viability - BJ (AID 421); conditions: BJ fibroblast viability, qHTS;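 further: potency means the concentration at half of the fitted maximal effect; cells exposed to compound for 40 hours at 37 °C before readout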
Procedure, shortened: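 Quantitative HTS: ATP depletion in BJ cells after 40 hr compound exposure in complete culture medium, detected with CellTiter-Glo; AC50 from standard Hill fits.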

[6] = Cell Viability - Jurkat (AID 426;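 active means dose-dependent loss of cell ATP signal giving a full or clear fitted curve, ranked by lower potency value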; further: potency means the concentration at half of the fitted maximal effect); conditions: qHTS
Procedure, shortened: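 Jurkat (clone E6-1, human T-cell leukemia) cells, 5000/well in complete medium, were exposed to compound for 40 hr at 37 °C. Viability was read as intracellular ATP by CellTiter-Glo luminescence; AC50 came from Hill fits of concentration-response data.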

[7] = Cell Viability - HepG2 (AID 433); conditions: qHTS;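 further: potency means the concentration at half of the fitted maximal effect; potency for ATP loss meaning cytotoxicity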
Procedure, shortened: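 ATP luminescence (CellTiter-Glo) after 40 h compound exposure, 37 °C, HepG2, 1500 cells/well, complete medium. Normalized: DMSO = basal, 100 uM tamoxifen = 100% inhibition. AC50 via standard Hill equation.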

[8] = Cell Viability - MRC5 (AID 434); conditions: MRC5 lung fibroblast viability, qHTS;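 further: potency means the concentration at half of the fitted maximal effect; potency reflects cytotoxicity seen as loss of intracellular ATP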
Procedure, shortened: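 MRC5 normal human lung fibroblasts (1500/well) were treated with compounds for 40 hr at 37 °C in complete medium, and viable cells were measured as intracellular ATP by CellTiter-Glo luminescence. AC50 came from Hill fits, normalized to DMSO and 100 uM tamoxifen.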

[9] = Cell Viability - N2a (AID 540; active means well fitted curve in the direction sought with a large enough effect; an effect the other way counts as inactive or inconclusive;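 further: plate controls were DMSO alone for no effect and tamoxifen control for full effect; nearly all actives have a fitted effect of over 45% in size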); conditions: N2a mouse neuroblastoma cell viability; at 92.2 µM (top of the series)
Procedure, shortened: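 Mouse neuroblastoma N2a cells (1500/well) were preincubated 5 hr at 37 °C, then exposed to compounds for 40 hr at 37 °C in complete medium. Viability was read as intracellular ATP by CellTiter-Glo luminescence; AC50 from Hill fits.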

[10] = Cell Viability - HUV-EC-C (AID 542; active means well fitted curve in the direction sought with a large enough effect; an effect the other way counts as inactive or inconclusive; further: on the % scale 0 is the no-effect control and ±100 the full control effect; nearly all actives have a fitted effect of over 35% in size)
Procedure, shortened: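 HUV-EC-C normal human vascular endothelial cells, 1000 cells/well, pre-incubated 5 hr at 37 °C, then exposed to compounds for 40 hr at 37 °C in complete medium. Viability measured as intracellular ATP by CellTiter-Glo luminescence; AC50 from Hill fits.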

[11] = Cell Viability - Mesenchymal (AID 546; active means well fitted curve in the direction sought with a large enough effect; an effect the other way counts as inactive or inconclusive;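 further: cells exposed to compound for 40 hours before reading; 0% = DMSO only and -100% = 100 µM tamoxifen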)
Procedure, shortened: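 Normal human renal glomerulus-derived kidney mesenchymal cells, 1000 per well in complete medium, were treated with compounds for 40 hr at 37 °C. Viability was read as intracellular ATP by CellTiter-Glo luminescence; AC50 values came from Hill-equation fits of qHTS concentration-response data.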

[12] = qHTS Assay for Identification of Small Molecule Inducers of Hypoxia Response (AID 2120; active means well fitted curve in the direction sought with a large enough effect in the signal ratio, with a control signal flat, not every such curve was filed as active; the % refers to the signal ratio; further: 0% is about no effect)
Procedure, shortened: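 HRE-beta-lactamase reporter in CellSensor HRE-bla ME-180 cells, 2500 cells/well in Opti-MEM with 0.5% dialyzed FBS; compounds tested as titration series, 17 h at 37 degrees C. CCF4 substrate 2.5 h at room temperature; AC50 from 460/530 nm ratio.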

[13] = target: Estrogen receptor (Homo sapiens) (UniProt P03372); experiment: qHTS assay for small molecule agonists of estrogen receptor alpha signaling (AID 588514);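 further: 0% = vehicle only and 100% = reference agonist; nearly all actives have a fitted effect of over 70% in size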
Procedure, shortened: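 ER-alpha-UAS-bla GripTite HEK 293 cells in medium with 2% charcoal/dextran-treated FBS were treated with compound titrations at 37 C for 18 hrs; beta-lactamase reporter read by CCF4 fluorescence after 2 hrs at RT.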

[14] = target: Bile acid receptor (Homo sapiens) (UniProt Q96RI1); experiment: qHTS assay for small molecule antagonists of farnesoid X receptor signaling (AID 588526); further: potency means the concentration at half of the fitted maximal effect
Procedure, shortened: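 Concentration-response titrations were fitted to the Hill equation for half-maximal inhibition and maximal response, with data normalised to 50 uM chenodeoxycholic acid and DMSO control wells. Cells: FXR-UAS-bla HEK293T, dialyzed FBS.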

[15] = target: Bile acid receptor (Homo sapiens) (UniProt Q96RI1); experiment: qHTS assay for small molecule agonists of farnesoid X receptor signaling (AID 588527); conditions: HEK293T FXR-UAS-bla, beta-lactamase ratio, 16 h; activation: stronger effect = higher value;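 further: 0% = vehicle basal and 100% = reference agonist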
Procedure, shortened: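 Quantitative HTS used FXR-UAS-bla HEK293T cells with 16 h compound incubation at 37 C. EC50 values came from concentration-response curves normalized to chenodeoxycholic acid.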

[16] = target: Glucocorticoid receptor (Homo sapiens) (UniProt P04150); experiment: qHTS assay for small molecule agonists of glucocorticoid receptor signaling (AID 588532; active means well fitted curve in the direction sought with a large enough effect in the signal ratio, with a control signal flat; the % refers to the signal ratio;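 further: 100% = dexamethasone at 0.1 µM and 0% = DMSO only wells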); conditions: HeLa MMTV-bla, beta-lactamase ratio, agonist, 18 h; stronger effect = higher value; percent of dexamethasone control, DMSO zero
Procedure, shortened: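 MMTV-bla HeLa, beta-lactamase reporter; medium with 1% charcoal/dextran-stripped FBS; cpds up to 92 uM, 18 h, 37 C; CCF4 readout 460/530 nm; Hill fit → EC50, efficacy vs 0.1 uM dexamethasone = 100%.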

[17] = target: Vitamin D3 receptor (Homo sapiens) (UniProt P11473); experiment: qHTS assay for small molecule antagonists of vitamin D receptor signaling (AID 588541);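 further: receptor activated by calcitriol during compound treatment; on the % scale 0 is the no-effect control and ±100 the full control effect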
Procedure, shortened: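 VDR-UAS-bla HEK293T cells (2000/well, 2% charcoal-stripped FBS) were treated with titrated compounds plus 1-alpha,25-dihydroxyvitamin D3 (50 nM or 3 nM final) for 16 h at 37 C. CCF4 beta-lactamase fluorescence was read; Hill fits gave IC50.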

[18] = target: Vitamin D3 receptor (Homo sapiens) (UniProt P11473); experiment: qHTS assay for small molecule agonists of vitamin D receptor signaling (AID 588543);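 further: 0% = DMSO basal and 100% = reference agonist control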
Procedure, shortened: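 β-lactamase reporter, VDR-UAS-bla HEK293T, agonist mode. Cells plated 5 h at 37 °C, compound titration 16 h at 37 °C, CCF4 dye 2 h RT, ratio 460/530 nm. Hill fit → EC50, efficacy vs 50 nM 1α,25-(OH)2D3.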

[19] = Confirmatory screen GU Rhodamine qHTS for Zika virus inhibitors qHTS (AID 1347157; active means well fitted curve in the direction sought with a large enough effect; an effect the other way counts as inactive or inconclusive; further: potency means the concentration at half of the fitted maximal effect; nearly all actives have a fitted effect of over 70% in size)
Procedure, shortened: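 Enzyme 25 nM in Tris-HCl pH 8.0 + 0.01% Tween 20; compounds up to 114 microM, 15 min RT dark; + Rhod110 substrate 1.5 microM; read t0 and 15 min; delta fluorescence → % inhibition → 4-parameter Hill fit.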

[20] = ZIKV-mCherry secondary qHTS for Zika virus inhibitors (AID 1347158; active means well fitted curve in the direction sought with a large enough effect; an effect the other way counts as inactive or inconclusive; further: potency means the concentration at half of the fitted maximal effect); conditions: Vero cells, ZIKV-mCherry infection imaging, 48-72 h
Procedure, shortened: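 Vero cells, 5,000/well, plated overnight at 37 °C, then compound added and infected with recombinant ZIKV-mCherry at MOI 1 for 48-72 h. PFA-fixed, Hoechst nuclear stain, high-content imaging; cells with mCherry intensity above 450 RFU scored infected, reported as percent infection.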

Sequence of Vitamin D3 receptor (Homo sapiens) (P11473 whole entry, looked up): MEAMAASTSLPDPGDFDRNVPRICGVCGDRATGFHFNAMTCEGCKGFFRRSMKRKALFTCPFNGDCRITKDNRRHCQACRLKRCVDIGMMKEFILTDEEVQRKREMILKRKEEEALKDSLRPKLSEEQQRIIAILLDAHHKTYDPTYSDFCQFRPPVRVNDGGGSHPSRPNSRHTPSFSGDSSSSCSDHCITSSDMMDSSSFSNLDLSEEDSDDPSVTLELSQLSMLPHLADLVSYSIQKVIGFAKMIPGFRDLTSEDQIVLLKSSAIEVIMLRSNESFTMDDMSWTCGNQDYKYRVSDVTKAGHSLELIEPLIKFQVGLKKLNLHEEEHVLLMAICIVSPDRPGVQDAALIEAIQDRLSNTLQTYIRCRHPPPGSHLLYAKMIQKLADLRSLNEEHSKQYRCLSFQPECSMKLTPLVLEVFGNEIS
Sequence of Bile acid receptor (Homo sapiens) (Q96RI1 whole entry, looked up): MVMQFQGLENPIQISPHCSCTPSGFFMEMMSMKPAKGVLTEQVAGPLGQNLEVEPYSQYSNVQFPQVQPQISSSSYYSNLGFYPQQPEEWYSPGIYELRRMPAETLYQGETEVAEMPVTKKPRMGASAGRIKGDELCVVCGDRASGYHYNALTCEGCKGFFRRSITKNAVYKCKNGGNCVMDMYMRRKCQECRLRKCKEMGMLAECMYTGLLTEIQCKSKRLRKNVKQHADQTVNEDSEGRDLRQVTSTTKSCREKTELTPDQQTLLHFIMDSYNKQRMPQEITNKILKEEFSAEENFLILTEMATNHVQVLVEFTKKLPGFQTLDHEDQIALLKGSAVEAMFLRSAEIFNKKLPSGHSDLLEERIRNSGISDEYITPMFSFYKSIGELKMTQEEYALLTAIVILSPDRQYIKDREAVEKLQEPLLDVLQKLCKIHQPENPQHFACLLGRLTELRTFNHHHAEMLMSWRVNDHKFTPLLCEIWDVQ
Sequence of Glucocorticoid receptor (Homo sapiens) (P04150 whole entry, looked up): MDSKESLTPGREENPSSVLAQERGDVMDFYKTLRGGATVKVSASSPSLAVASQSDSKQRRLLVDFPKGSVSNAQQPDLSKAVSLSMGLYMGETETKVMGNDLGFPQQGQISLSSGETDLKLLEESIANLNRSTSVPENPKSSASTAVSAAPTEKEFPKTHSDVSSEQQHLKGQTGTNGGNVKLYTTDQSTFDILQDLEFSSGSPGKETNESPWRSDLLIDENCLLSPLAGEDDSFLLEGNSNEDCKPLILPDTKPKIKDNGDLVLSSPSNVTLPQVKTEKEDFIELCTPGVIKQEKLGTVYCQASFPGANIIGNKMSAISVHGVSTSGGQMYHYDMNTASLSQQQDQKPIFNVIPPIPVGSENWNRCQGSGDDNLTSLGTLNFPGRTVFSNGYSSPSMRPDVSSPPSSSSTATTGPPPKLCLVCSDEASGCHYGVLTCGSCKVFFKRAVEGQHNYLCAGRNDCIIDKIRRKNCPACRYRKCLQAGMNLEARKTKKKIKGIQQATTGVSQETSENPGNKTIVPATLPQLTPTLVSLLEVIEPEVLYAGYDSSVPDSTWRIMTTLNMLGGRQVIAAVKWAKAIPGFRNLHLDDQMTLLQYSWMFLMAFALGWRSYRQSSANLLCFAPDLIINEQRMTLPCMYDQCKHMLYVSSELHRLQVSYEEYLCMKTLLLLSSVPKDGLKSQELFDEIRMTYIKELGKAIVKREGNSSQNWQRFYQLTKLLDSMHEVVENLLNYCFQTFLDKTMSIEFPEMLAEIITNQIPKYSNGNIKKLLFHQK
Sequence of Estrogen receptor (Homo sapiens) (P03372 whole entry, looked up): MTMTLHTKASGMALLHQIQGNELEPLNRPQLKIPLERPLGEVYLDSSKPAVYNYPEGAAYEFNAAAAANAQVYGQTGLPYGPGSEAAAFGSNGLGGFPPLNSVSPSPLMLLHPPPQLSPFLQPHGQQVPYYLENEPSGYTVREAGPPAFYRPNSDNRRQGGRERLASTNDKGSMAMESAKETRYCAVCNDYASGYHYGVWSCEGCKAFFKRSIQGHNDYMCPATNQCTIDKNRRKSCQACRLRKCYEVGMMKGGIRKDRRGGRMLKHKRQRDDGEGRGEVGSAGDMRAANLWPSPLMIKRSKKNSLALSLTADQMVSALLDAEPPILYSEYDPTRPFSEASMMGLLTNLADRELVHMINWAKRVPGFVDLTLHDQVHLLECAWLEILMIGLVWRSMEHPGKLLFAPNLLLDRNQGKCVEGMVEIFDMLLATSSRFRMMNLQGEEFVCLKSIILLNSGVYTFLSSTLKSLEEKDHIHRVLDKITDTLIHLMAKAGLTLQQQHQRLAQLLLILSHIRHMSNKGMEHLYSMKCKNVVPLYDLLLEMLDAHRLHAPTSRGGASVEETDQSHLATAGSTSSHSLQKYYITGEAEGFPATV

CO[C@H]1[C@@H](O)CC(OC2[C@@H](O)CC(OC3[C@@H](O)C[C@H](OC4CC[C@@]5(C)C(CCC6C5CC(O)[C@]5(C)[C@H](C7=CC(=O)OC7)CCC65O)C4)O[C@@H]3C)O[C@@H]2C)O[C@@H]1C (stereo not given in full)
inactive: Potency [1] | Potency [2] | Potency [3] | Potency [4]

Oc1c(Cl)c(Cl)c(Cl)c(Cl)c1Cl
active: Potency [6] 47.6 µM | activity change, negative = cytotoxicity [9] -109% | Potency [14] 25.1 µM | Potency [19] 7.08 µM | Potency [20] 11.2 µM
inactive: Potency [5] > 92 µM | Potency [7] > 92 µM | Potency [8] > 92 µM | outcome [10] | outcome [11] | outcome [12] | Potency [13] | activation [15] 0.631% and 4.93% | activation [16] -3.18% | outcome [17] | Potency [18]
